Values without a mark were called inactive. How the calls were made is not given here.

This assay in a line: inhibition of PAO1 biofilm formation – strain PAO1, LB-PBS medium, absorbance 600 nm, primary screen (AID 1176). Further: test concentration not given here. The note with it: P. aeruginosa PAO1 growth/biofilm, A600, 12 h; higher = more signal.
`COC(=O)[C@@]1(Cc2ccc(F)cc2)[C@H]2c3cc(C(=O)N(C)C)n(Cc4ccc(O)c(OC)c4)c3C[C@H]2CN1C(=O)c1ccccc1`: the z-score is 1.72. For `CO[C@H]1O[C@H](CO)[C@@H](OC(=O)Nc2cccc(F)c2)[C@H](OC(=O)Nc2ccccc2-c2ccccc2)[C@H]1OC(=O)Nc1ccccc1-c1ccccc1`, the z-score is 1.16.

With `C=C(CCCC)/C(=C/C[C@H](OC(C)=O)c1ccc(OCCO)cc1)c1cc(C(=O)OC)ccc1OC`, the z-score was 0.825. In the case of `COCCCNC(=O)[C@@]1(Sc2ccc(C)cc2)CC(=O)N(Cc2ccccc2Cl)[C@@H]1c1ccc(CO)cc1I`, the z-score is 0.242. The figure for `COc1cccc(/C=C(\C#N)C(=O)Nc2c(C)n(C)n(-c3ccccc3)c2=O)c1` is 0.792; for `CS(=O)(=O)CCOC(=O)C1=CC(CCCO)=CC(C2CC2)N(Cc2cccc(OC(F)(F)F)c2)C=C1C(=O)OCCS(C)(=O)=O` (stereo not given) it is 0.342. Take `COc1ccc(C#Cc2ccc3c(c2)[C@]2(C(=O)N3)[C@H](C(=O)Nc3nc4ccccc4s3)[C@H]3C(=O)O[C@H](c4ccccc4)[C@H](c4ccccc4)N3[C@@H]2c2ccccc2OCCO)cc1`: the z-score is 2.69.

Turning to `C=C[C@@H](C)[C@@H](OC(=O)Nc1ccc(SC)cc1)c1ccc(OCCO)cc1`, the z-score is 0.119. The result for `CC(=O)N1CC(C(O)C2C=CC3C(=O)NC(=O)C3N2Nc2ccc(Cl)cc2Cl)c2ccccc21` (stereo not given) reads 1.28; that for `CC(C)C[C@@H]1NC(=O)[C@H]2C[C@@H](C(=O)NCCCCCN)[C@@H](c3cccc(OCCO)c3)N2C1=O`, -0.0491; that for `C=C(/C(=C/C[C@@H](OC(C)=O)c1ccc(CO)o1)c1cc(C(=O)OC)ccc1OC)C(C)C`, 0.731. The result for `O=C1OCC=C[C@H]2OC34C=CCN(c5ccc6ccccc6c5)C(=O)[C@H]3N(CCCCCO)C(=O)[C@@H]4[C@@H]12` (stereo not given in full) reads -0.634. Turning to `COC(=O)[C@@]1(Cc2ccccc2)[C@H]2c3cc(C(=O)N4CCCC4)n(CCSCCO)c3C[C@H]2CN1C(=O)c1ccccc1`, the z-score was 0.824. With `NC(=O)[C@@H]1[C@H]2C(=O)O[C@H](c3ccccc3)[C@H](c3ccccc3)N2[C@H](c2ccc(OCCO)cc2)[C@@]12C(=O)Nc1ccc(C#CCCO)cc12`, the z-score is 1.42.

As for `[N-]=[N+]=Nc1ccccc1C[C@]1(C(=O)NCc2ccccc2)COC(c2ccc(OCCCO)cc2)=N1`, the z-score is -0.0837. The figure for `CN1C(=O)[C@@]2(Cc3ccccc3)N=C(c3ccc(OCCCO)cc3)O[C@H]2c2ccccc21` is 1.14. The result for `CCOC(=O)C[C@H]1[C@H](OC(=O)c2ccccc2-c2ccccc2)[C@@H](NC(=O)c2ccc3ccccc3n2)c2cc(OCCCO)ccc2N1C(=O)c1ccccc1` reads -0.165; that for `Nc1cc(Br)ccc1C(=O)O`, -0.612; that for `C=C(COC)C(=O)CC[C@@H](OC(=O)c1cccnc1)c1ccccc1OCCO`, 0.519. For `CCOC(=O)C1=C[C@@H](c2ccccc2)N(S(=O)(=O)c2ccc(C)cc2)[C@H]1c1ccccc1`, the z-score was 0.878. In the case of `CC(C)c1ccc(NN2C(C(O)Cc3ccccc3)C=CC3C(=O)N(c4ccccc4)C(=O)C32)cc1` (stereo not given), the z-score is 0.683. For `C=CCC(OC(C)=O)[C@@H]1[C@@H](N(Cc2ccc(-c3cccc(C(F)(F)F)c3)o2)C(=O)Cc2ccc(OC)cc2)c2cc(OCCCO)ccc2N1C(=O)Cc1ccc2ccccc2c1` (stereo not given in full), the z-score is -0.628. The figure for `COCCOC(=O)N1C(=O)[C@@]2(c3cc(C#CCNC(N)=O)ccc31)[C@H](c1ccc(O)cc1)N1[C@H](c3ccccc3)[C@H](c3ccccc3)OC(=O)[C@H]1[C@@H]2C(N)=O` is 0.0568; for `C=CC1c2cc(O)c(OC)cc2CCN1Cc1ccc([N+](=O)[O-])o1` (stereo not given) it is -1.03. The result for `CC(=O)n1cc(C(O)C2C=CC3C(=O)N(c4ccccc4)C(=O)C3N2Nc2ccc(C(C)C)cc2)c2ccccc21` (stereo not given) reads 1.44; that for `CO[C@H]1O[C@H](CO)[C@@H](OC(=O)c2ccc(Br)cc2)[C@@H]2OC(=O)[C@H](Cc3ccccc3)C/C=C/C[C@@H](Cc3ccccc3)C(=O)O[C@@H]12`, -0.124.

For `CN(C)CCCC[C@@H]1NC(=O)[C@@H]2C[C@H](C(=O)O)[C@H](c3cccc(OCCO)c3)N2C1=O`, the z-score is 0.808. The result for `CCCCCCCCCCC(O)C1C=CC2C(=O)N(c3ccccc3)C(=O)C2N1Nc1ccccc1F` (stereo not given) reads 0.819; that for `C=CCOC(=O)[C@H]1[C@@H]2C(=O)O[C@@H](c3ccccc3)[C@@H](c3ccccc3)N2[C@@H](c2ccc(OCCOC(=O)[C@H]3C[C@H]4C(=O)N[C@@H](CCCCNC(C)=O)C(=O)N4[C@H]3c3cccc(OCCO)c3)cc2)[C@]12C(=O)Nc1ccc(I)cc12`, 2.63. `Cc1ccc(F)cc1S(=O)(=O)N[C@@H]1CCN(Cc2cccc3[nH]ccc23)C1`: the z-score was 0.343.

For `CC(C)C(=C=CC[C@@H](O)c1cccc(OCCO)c1)C[C@@H](O)c1ccccn1`, the z-score is -0.0342.

Turning to `[N-]=[N+]=NCc1ccccc1[C@H]1OC(c2ccc(OCCCO)cc2)=N[C@@]1(Cc1ccccc1)C(=O)NCCN1CCOCC1`, the z-score is 1.26.

Regarding `C=CC[C@H](OC(=O)Nc1ccc(SC)cc1)c1ccc(OCCO)cc1`, the z-score is 0.119. The result for `CN(C)C(=O)[C@@]1(Cc2ccccc2)COC(c2ccc(OCCCO)cc2)=N1` reads -0.841; that for `NC(=O)[C@H]1[C@@H]2C(=O)O[C@@H](c3ccccc3)[C@@H](c3ccccc3)N2[C@@H](c2ccc(O)cc2)[C@]12C(=O)Nc1ccc(C#CC3=CCCCC3)cc12`, -0.144.
